TDP-43 yeast inh – rescues yeast growth from TDP-43 toxicity. AID 652104. Potency, µM (series often up to 46.1 µM), inactives show at the top dose growth rescue (activation), most hits filed as activators. TDP-43 expressing yeast growth rescue, BacTiter-Glo, 24 h. 410,000 tested, 1.8% active; further: potency means the concentration at half of the fitted maximal effect; % of control where 0% means no effect; nearly all actives have a fitted effect of over 50% in size
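Cell-based yeast growth screen: TDP-43 expression induced in galactose, inoculum OD600=0.02 after raffinose pregrowth to mid-log. Read-out BacTiter-Glo luminescence at 24 hr, 30 deg C; inhibition of toxicity seen as signal increase.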
FUS yeast rescue – suppressors of FUS proteinopathy in yeast. S. cerevisiae FUS-expressing, growth rescue, OD600, 24 h. Potency, µM (titrated, usually from 76.6 µM), hits mostly activators. 390,000 tested, 0.24% active. AID 1347120;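 further: potency means the concentration at half of the fitted maximal effect; plate controls were DMSO vehicle for no effect and reference control for full effect; nearly all actives have a fitted effect of over 55% in size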
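Read-out: OD at 600 nm after 24hr at 30C, reporting rescue of FUS-induced yeast toxicity. Cells at OD 0.005 in galactose (2%) minimal medium; compounds tested in a dilution series; CP55940 titration from 92uM final as control.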
Abeta rescue – restores growth of yeast expressing A-beta42 peptide | yeast expressing A-beta42, growth rescue, OD600, 48 h; response scale: 0% DMSO, 100% iron-clioquinol control | Potency, µM (highest dose often 46.1 µM), most hits filed as activators | 410,000 tested, 0.063% active | AID 1347071; further: potency means the concentration at half of the fitted maximal effect; nearly all actives have a fitted effect of over 55% in size
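Yeast growth medium received pinned compounds, then yeast cells expressing toxic A-beta were added; plates incubated at 30 C for 48 hr. Growth read as absorbance at 600 nm, normalized to DMSO and equimolar FeCl3 plus clioquinol controls.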
aSyn rescue – rescues yeast growth from alpha-synuclein toxicity; Yeast expressing alpha-synuclein, growth rescue, BacTiter-Glo, 24 h; Potency, µM (doses to about 46.1 µM), without a hit: top-dose growth rescue (activation), actives largely listed as activators; 370,000 tested, 0.14% active; further: potency means the concentration at half of the fitted maximal effect; % of control where 0% means no effect; nearly all actives have a fitted effect of over 65% in size
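Rescue of yeast growth: cells expressing toxic alpha-synuclein, induced in galactose at OD600 0.02, incubated with compound 24 h at 30 C. ATP luminescence quantified growth; inhibitors of toxicity appear as activators.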
pAkt inh – Akt phosphorylation inhibition. Neuro2A IGF-stimulated pAkt S473 HTRF, 20 min; active compounds read low. activity change, % for hits at 50 µM. 360,000 tested, 0.32% active; in the data active means activity change below about -80%; inconclusive means mostly about -51% to -80%; further: on the % scale 0 is the no-effect control and ±100 the full control effect
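Neuro2A cells in DMEM with 0.5% FBS, overnight at 37 deg C, given compound at single 50 µM final, then IGF (6 nM final) for 20 min at 37 deg C. Lysed; phospho-Akt Ser473 by HTRF after 24 h, 665/615 ratio.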
Starred values were filed as active, the others as inactive; i = inactive; ? = inconclusive; . = not tested or not shown; [ ] = dose if it differs, or a comment. Only some compounds are listed: those with a hit (about 2.3% of all), similar ones and a draw of the others. Unless noted, the call rests on the fitted dose curve; in most records, active means well fitted curve in the direction sought with a large enough effect; inconclusive means small, poorly fitted or top-dose-only effect, or another doubt; inactive means no such curve, though single readings can be large; an effect the other way counts as inactive or inconclusive.

SMILES | TDP-43 yeast inh | FUS yeast rescue | Abeta rescue | aSyn rescue | pAkt inh
COc1ccc(CNc2ncnc3nc[nH]c23)cc1 | . | . | . | 2% | .
Fc1ccccc1Cn1cc(C(=S)N2CCOCC2)c2ccccc21 | ? | i | ? | 20µM* | i
Cc1ccn2c(=O)c(C(=O)NCCc3ccccc3)c(O)nc2c1 | -24% | i | i | . | .
S=C(NCCc1ccccc1)Nc1ccc(N2CCCCC2)cc1 | 30% | i | 8.9µM* | -9% | i
Cc1cccc(N2CCN(C(=O)C3CCN(C(=O)c4cc5sccc5n4C)CC3)CC2)c1C | 35µM* | ? | ? | . | .
O=C(CSc1nccn1-c1cccc(Cl)c1)Nc1ccc2c(c1)OCO2 | 18µM* | i | i | . | .
O=C(Nc1nc(-c2ccccn2)cs1)c1cc(Cl)ccc1[N+](=O)[O-] | ? | i | 13µM* | ? | i
Cc1cccc(C(=O)NC(=S)NNC(=O)c2ccc(Cl)cc2)c1 | ? | . | 3.2µM* | ? | i
O=C(Nc1ccccc1)C1Cc2c(-c3ccc4c(c3)OCO4)ccnc2O1 (centres undefined) | 35µM* | i | i | 16% | i
COc1ccc(Cn2cc(CN3CCc4onc(-c5ccc(Br)cc5)c4C3=O)nn2)cc1 | 18µM* | ? | i | 19% | i
Cc1ccc(Cc2c(-c3ccc(C)cc3)nc3ccc(Cl)cn23)cc1 | 25µM* | i | i | 0% | i
CCOC(=O)/C=C/C(=O)Nc1ccc(Oc2ccccc2)cc1 | 18µM* | i | i | -17% | i
CC(C)(C)c1cc(C(=O)NCc2ccccc2)ccn1 | ? | i | i | -7% | -88%*
O=C(Oc1ccc(C(=S)N2CCOCC2)cc1Cl)c1ccccc1F | 12% | i | i | -21% | i
COc1ccc(-c2ccc(CN3C(C(C)C)C(=O)N(Cc4cn(CC5CCCCC5)nn4)CCS3(=O)=O)cc2)cc1OC (centres undefined) | -8% | 25µM* | i | 16% | i
CCOc1ccc(CCNC(=O)CCSCc2ccc(Cl)cc2)cc1OCC | 21% | i | i | . | .
O=C(NC(=S)Nc1ccccc1Cl)C1CC1 | 10µM* | i | i | -19% | i
O=C(Nc1ccccc1F)C(=O)Nc1cccc2ccccc12 | 14% | i | i | 5% | i
CCCCNc1nc2c(S(=O)(=O)c3ccc(Br)cc3)nnn2c2ccsc12 | 6% | i | i | . | .
COc1ccc(/C=N\NC(=O)c2ccccc2F)cc1COc1ccc(F)cc1F | ? | i | i | 4% | i
COC(=O)c1ccc2nc(-c3cccc(Cl)c3)c(Cc3ccccc3OC)n2c1 | 35µM* | i | i | -1% | i
Clc1ccc(CNc2ncnc3onc(-c4ccc(Cl)cc4)c23)cc1 | 13µM* | ? | i | . | .
O=c1cc(CSc2ccc(Cl)cc2)nc(-c2ccccn2)[nH]1 | ? | i | ? | 10µM* | i
COc1ccccc1NC(=O)CSC1=Nc2ccccc2C2=NC(CC(=O)NCc3ccc4c(c3)OCO4)C(=O)N12 (centres undefined) | 4% | ? | i | . | .
CCCOC(=O)c1ccc(NC(=O)c2cc(OC)c(OC)c(OC)c2Br)cc1 | 13µM* | i | i | 6% | i
SMILES | TDP-43 yeast inh | FUS yeast rescue | Abeta rescue | aSyn rescue | pAkt inh
Cc1ccc(C)c(S(=O)(=O)Nc2ccc(O)cc2)c1 | -2% | i | i | 1% | i
CCOC(=O)C1CCN(C(c2cc3c(C)ccc(C)c3[nH]c2=O)c2nnnn2C2CCCCC2)CC1 (centres undefined) | -38% | i | i | 10% | i
O=C(Cn1nc(C(F)(F)F)c2c1CCCC2)Nc1ccc(Br)cc1 | ? | i | i | . | .
O=C(Cc1ccccc1)NC(=S)Nc1ccc(OC(F)F)cc1 | 25% | i | 11µM* | -7% | i
CCCn1nnnc1NCc1ccc(N2CCCC2)cc1 | 0% | ? | i | 3% | i
O=[N+]([O-])c1ccc(Oc2ccc(S(=O)(=O)Nc3ccccc3)cc2)cc1 | 2.8µM* | i | i | 3% | i
CCN(CC)c1ccc(-c2nnc(SCC(=O)NCc3ccco3)n2CC)cc1 | . | . | . | -4% | .
CCN(CC)C1=N/C(=C\c2ccc(OC)cc2)C(=O)N1c1ccccc1 | 22µM* | i | i | 9% | i
O=c1c2c3c(sc2nc2n1CCC2)CCCC3 | 20% | i | i | 1% | i
CCOC(=O)c1cc(OC(=O)c2ccccc2)n(-c2ccccc2)n1 | 3% | i | i | 3% | i
COc1ccccc1N1CCN(CCN(C(=O)C2CCCCC2)c2ccccn2)CC1 | 15% | i | i | 3% | i
Cc1cccc(NC(=O)c2cc3c([nH]c4ccccc43)c(C)n2)c1C | 31% | i | i | -12% | i
Cc1cccc(C(=O)Nc2nc3ncccn3c2-c2ccccc2)c1 | . | i | . | . | .
O=C1CCSC2(C(=O)N(Cc3ccc(F)cc3)c3ccccc32)N1c1ccc(Cl)cc1 (centres undefined) | 0% | i | i | . | .
Cc1[nH]c(-c2ccc(F)cc2)cc1C(=O)N1CCN(c2ccc(Cl)cc2)CC1 | 16µM* | i | i | ? | i
O=C(COc1ccc2ccc(=O)oc2c1)N1CCN(c2ccccc2)CC1 | 20µM* | i | i | 15% | i
O=C(NCc1ccco1)c1ccc2c(c1)N(Cc1ccccc1)C(=O)c1ccccc1S2 | 15% | 32µM* | i | . | .
CC(=O)c1ccc(NC(=O)C2CCN(S(=O)(=O)c3ccc4c(c3)CCCN4C(=O)C3CCC3)CC2)cc1 | 14% | i | i | . | .
CSc1ccccc1NC(=O)c1c(Br)cnn1C | ? | i | i | 0% | -122%*
